HCMV antiviral = qHTS Assay for inhibitors of the human cytomegalovirus (HCMV). HFF cells, HCMV-luciferase reporter, 72 h; hits give low values. activity change, negative = inhibition, % at 57.5 µM. actives 4.5% (n = 410,000). AID 1259415, 2018; in the data active = activity change below about -60%; inconclusive = no clear call, values can overlap the other calls; inactive = above about -39%; note: % is set by controls: 0 for no effect and ±100 for the full control effect
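Inhibition of viral replication was scored as loss of reporter luminescence in HFFs infected with HCMV-luciferase (MOI 1 PFU/cell) for 72 h; compounds tested at 2 doses, normalized to buffer and Salinomycin controls.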
Shiga inhibitor = A qHTS for Small Molecule Inhibitors of Shiga Toxin. AID 2315, 2010. inhibition, % at 38.7 µM. Vero cells, Shiga toxin protein synthesis inhibition reporter. actives 9.2% (n = 290,000); in the data active = inhibition mostly above about 28%, no sharp cut-off; inactive = mostly below about 43%; note: 0% is about no effect
Pf growth 48h = Primary qHTS for delayed death inhibitors of the malarial parasite plastid, 48 hour incubation | P. falciparum luciferase growth in erythrocytes, 48 h | Potency, µM (top dose mostly 28.7 µM), for the others: at the highest dose activity change, negative = inhibition, most hits filed as inhibitors | actives 5.9% (n = 310,000); note: potency is the fitted concentration of half-maximal effect; % is set by controls: 0 for no effect and ±100 for the full control effect
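First compound was added to culture medium, then infected red cells at 0.1% parasitemia and 2% hematocrit (final). After incubation at 37 C under 5% CO2, luciferase detection reagent was dispensed and light output recorded.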
Pf growth 96h = Primary qHTS for delayed death inhibitors of the malarial parasite plastid, 96 hour incubation; P. falciparum luciferase reporter growth, 96 h; Potency, µM (highest dose often 28.7 µM), without a hit: at the top dose activity change, negative = inhibition, actives largely listed as inhibitors; actives 6.9% (n = 320,000); note: potency is the fitted concentration of half-maximal effect; % is set by controls: 0 for no effect and ±100 for the full control effect
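P. falciparum expressing integrated firefly luciferase, in erythrocytes at 2% hematocrit, 0.05% parasitemia, incubated with compounds 96 h at 37 C, 5% CO2. Growth inhibition read as loss of luminescence; two-generation exposure targets delayed-death apicoplast inhibitors.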
Cycloheximide cs = Cycloheximide Counterscreen for Small Molecule Inhibitors of Shiga Toxin; cell reporter, cycloheximide protein synthesis inhibition counterscreen; max response, %; actives 12% (n = 300,000); in the data active = max response mostly above about 13%, no sharp cut-off; inactive = mostly below about 14%; note: read at 38.3 µM for the half of the compounds with a filed dose; 0% is about no effect
HCV inh = qHTS Assay for Inhibitors of Hepatitis C Virus (HCV) | Potency, µM (top dose mostly 41.8 µM), for the others: at the top dose activity change, negative = inhibition, hits mostly inhibitors | actives 3.4% (n = 340,000) | Huh7.5.1 HCVcc-Cre infection, luciferase reporter, 44 h; note: potency is the fitted concentration of half-maximal effect; % is set by controls: 0 for no effect and ±100 for the full control effect
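Antiviral activity was scored by luciferase reporter output from cells infected with HCVcc-Cre (~0.5 moi) in presence of compound, 44 h infection period, cells seeded 1,000/well 4 h prior.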
Active calls of the source: *; i = inactive; ? = inconclusive; / = no result given; ! = not active in a repeat. The list is not random: actives were taken first. Their share in the collection is about 21%. Unless noted, calls come from the whole dose curve; as a rule, active = well fitted inhibition curve with a large enough effect; inconclusive = small, poorly fitted or top-dose-only effect, or another doubt; inactive = no such curve, though single readings can be large or run the other way.

SMILES	HCMV antiviral	Shiga inhibitor	Pf growth 48h	Pf growth 96h	Cycloheximide cs	HCV inh
O=C(CNC(=O)c1ccccc1)N/N=C/c1ccc([N+](=O)[O-])o1	-80*	1	4.7µM*	?	10	?
Cn1c(N)c(C(=O)CSc2ccc3c(c2)OCCO3)c(=O)n(C)c1=O	-12	-3	3%	-10%	12	-8%
Cc1cc(C)c(C(=O)CN2C(=O)NC3(CCCCC3)C2=O)cc1C	35	34*	11%	24%	21*	-2%
CC(OC(=O)CNC(=O)c1ccc(F)cc1)C(=O)Nc1ccc(S(=O)(=O)N2CCOCC2)cc1 (stereo unspecified)	-18	/	7%	-30%	/	5%
CC1CCCCN1Cc1c(O)ccc2c(=O)c(-c3ccc(Br)cc3)coc12 (stereo unspecified)	?	23	7.4µM*	5.9µM*	9	-17%
CC(C)(C)c1ccc(C(=O)CCCSC2=C(C#N)C(c3ccco3)C3=C(CCCC3=O)N2)cc1 (stereo unspecified)	?	-2	6.6µM*	20%	4	6.3µM*
C[C@@]12C(=O)N(c3cccc(Cl)c3)C(=O)N1[C@@H]1c3ccccc3OC[C@@H]1[C@H]2c1ccccc1	94	/	/	/	/	?
O=C(Cc1ccccc1)NC(=S)Nc1ccc2oc(-c3ccccc3)nc2c1	3	16	63%	?	2	1%
COc1cc(CN2C(=O)C(C)ON=C2c2ccccc2F)cc(OC)c1 (stereo unspecified)	19	/	/	/	/	/
CCc1cccc2c(C(=O)COC(=O)/C=C/c3ccccc3OC)c[nH]c12	-8	20	?	13µM*	-1	?
Cc1cccc(C)c1OCC(=O)Nc1ccccc1N1CCCCC1	?	10	12µM*	?	-1	?
C/C(N)=C(/C#N)C(=O)CSc1cc(C)c2cc(C)cc(C)c2n1	-7	27	-10%	10%	-2	10µM*
CC(=O)Nc1ccc(S(=O)(=O)N(C)CC(=O)OCC(=O)Nc2cc(C)on2)cc1	6	/	0%	4%	/	-9%
CCOc1ccc(Nc2ccc(N)c(S(=O)(=O)O)c2)cc1	?	/	/	/	/	-25%
COc1ccc2nc(Nc3nc(CSc4nc5ccccc5[nH]4)cc(=O)[nH]3)nc(C)c2c1	-98*	-9	?	10µM*	-5	14µM*
c1cncc(-c2nc(-c3ccc4c(c3)OCCO4)cs2)c1	52	128*	-5%	-66%	63*	?
CN(C)S(=O)(=O)c1ccc(N2CCCC2)c(C(=O)NCC2CCCO2)c1 (stereo unspecified)	-2	/	?	5%	/	27%
C#CC[N+]1(CC#Cc2ccccc2)CCCCC1	0	1	?	0%	-5	18%
Clc1ccc(-n2ncc3c(NCc4ccccn4)ncnc32)cc1	65	-22	-27%	?	-2	?
CCNC(=S)N1CCN(S(=O)(=O)c2ccc(C)cc2)CC1	25	-14	18%	-12%	-4	0%
Cc1ccc(C(=O)Nc2nc(-c3ccc4c(c3)OCCO4)cs2)o1	3	/	/	/	/	/
Cc1cccc(NC(=O)c2cc(-c3c(C)cc(C)cc3O)n[nH]2)c1	-21	51*	0%	15µM*	28	-17%
CCS(=O)(=O)N1CCc2cc(C(=O)Nc3cccc(NC(C)=O)c3)ccc21	29	/	/	/	/	/
Cc1ccc(N(Cc2ccccc2)C(=O)c2ccc(F)c(S(=O)(=O)N3CCOCC3)c2)cc1	-33	/	?	?	/	6%
Oc1ccccc1C1=NCCNC(C(F)(F)F)=C1	-27	-2	1%	-3%	-5	-2%
SMILES	HCMV antiviral	Shiga inhibitor	Pf growth 48h	Pf growth 96h	Cycloheximide cs	HCV inh
CC1CCCCC1NC(=O)COC(=O)c1ccc2c(=O)n3c(nc2c1)CCC3 (stereo unspecified)	8	/	/	/	/	-2%
COc1ccc(CCNC(=O)Cc2c(C)c3cc4c(C(C)(C)C)coc4c(C)c3oc2=O)cc1	24	/	/	/	/	/
CCNC(=O)COc1ccc(OCc2ccccc2)cc1	17	102*	17%	2%	32*	3%
Cc1cccc(C(=O)N(Cc2nc3ccccc3c(=O)[nH]2)C2CCCCC2)c1	-79*	16	-24%	?	1	0%
CCOC(=O)C[C@H]1c2ccccc2S(=O)(=O)N1c1ccccc1	-22	/	/	/	/	11%
CCC(Sc1nc2ccsc2c(=O)n1-c1ccc(Cl)c(C)c1)C(=O)NCc1ccco1 (stereo unspecified)	?	44*	13µM*	12µM*	25*	?
Cc1cc(C)c(NC(=O)c2cc(S(=O)(=O)N3CCCC3)cn2C)c(C)c1	0	/	/	/	/	/
Cc1cccc(Nc2nnc(SCC(=O)N(C)C3CCS(=O)(=O)C3)s2)c1C (stereo unspecified)	-27	-1	?	2.9µM*	-2	2%
CC1(C)CC(Nc2ccc(Nc3ccccc3)cc2)CC(C)(C)N1	-37	-10	3.3µM*	7.4µM*	-2	-19%
Fc1ccc2c(c1)C1C=CCC1C(c1cc3c(cc1Br)OCO3)N2 (stereo unspecified)	28	-2	5.2µM*	4%	0	-19%
CCCCc1nc2cc(C(=O)N3CCCC3)ccc2o1	49	68*	61%	138%	31*	19%
O=C(CCCSc1nc2ccccc2s1)NC1=NCCS1	-11	0	-12%	-5%	18*	2%
COc1cccc(NS(=O)(=O)c2ccc3[nH]cc(C(=O)NCCc4ccccc4)c(=O)c3c2)c1	0	/	/	/	/	/
Nc1nc(N)c(N=O)c(OCC2CCCCC2)n1	68	41*!	?	?	21*	-10%
Cc1cccc2c1cnn2C(=O)Nc1ccccc1Cl	60	63*	238%	-7%	35*	?
Oc1cccc2c3c(oc12)CCCC3	30	/	/	/	/	?
CC(C)NC(=O)CCCN1C(=O)CCn2nc(-c3cccn3C)cc21	15	/	/	/	/	/
Cc1cc(C)c2nc(NC(=O)c3cc(C)on3)sc2c1	?	21	/	43%	22*	-46%
Cc1cc(C)cc(NC(=O)CSc2nc(N)c(NC(=O)c3ccc(Br)o3)c(=O)[nH]2)c1	-30	-2	7%	?	-2	-4%
Cc1ccc(NS(=O)(=O)c2ccc(-c3coc(C)n3)cc2)c(Br)c1	-34	-11	22%	?	-2	-9%
COc1ccccc1Nc1nc(NCCCN(C)C)nc(N)c1[N+](=O)[O-]	-28	-16	?	?	12	?
Cc1ccc(C#CC[N+]2(CC#Cc3ccc(C)cc3)CCCCC2)cc1	-101*	12	0.59µM*	?	-3	?
CCOc1ccc(-c2[nH]ncc2Oc2ccccc2OCC)c(O)c1	-20	-5	5.9µM*	?	-1	?
